PL biosyn Enam = animal cell phospholipid biosynthesis inhibition, Enamine screen; ZR-82 CHO cells, pyrene fatty acid UV survival, CellTiter Blue; peroxisome-deficient CHO-K1 mutant line; plus DGAT-1, DGAT-2 and ACAT inhibitors; calls only at 10 µM; actives 0.4% (n = 20,000);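 active means cell survival signal 2 SD away from solvent-only control wells, confirmed on one or two retests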;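 further: 3 h compound exposure then viability read about one day after UV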
Active calls of the source: *; i = inactive; + = active, no number. The full list was thinned out, with hits kept by preference.

SMILES | PL biosyn Enam
CN(C)c1ccc(N=Nc2ccc(S(=O)(=O)O)cc2)cc1 | i
O=C(CSc1nnc(-c2ccc3c(c2)OCO3)o1)CSc1nnc(-c2ccc3c(c2)OCO3)o1 | i
O=C1Nc2ccc(Br)cc2C1(O)C(F)(F)F (stereo not drawn) | i
Cc1cc(N)n(-c2c(Cl)cc(Cl)cc2Cl)n1 | i
O=C(OCC(=O)C12CC3CC(CC(C3)C1)C2)C1CCN(S(=O)(=O)c2cccs2)CC1 | i
CC(C)NC(=S)N/N=C1\CCCCC1C1CCCCC1 (stereo not drawn) | +
CC(Nc1cc(N2CCNCC2)ccc1[N+](=O)[O-])C12CC3CC(CC(C3)C1)C2 (stereo not drawn) | +
CC1(NS(=O)(=O)c2ccccc2F)CCS(=O)(=O)C1 (stereo not drawn) | i
COc1ccc(OCCSc2nnc(-c3ccc(OC)c(OC)c3)o2)cc1 | i
Cc1nn(-c2ccccc2)c(N)c1N=Nc1ccc([N+](=O)[O-])c(C(F)(F)F)c1 | +
O=S(=O)(NC1CCSc2ccccc21)c1ccc(S(=O)(=O)N2CCOCC2)cc1 (stereo not drawn) | i
CN(C)c1ccc(N=Nc2nn[nH]n2)cc1 | i
O=C(c1ccccc1)C(Sc1nnc(-c2ccc3c(c2)OCO3)o1)c1ccccc1 (stereo not drawn) | +
c1ccc2c(N=Nc3c4[nH]c5ccccc5nc-4c4ccccc34)cccc2c1 | i
CN(C)c1ccc(/C=C/c2ccc3ccccc3[n+]2C)cc1 | i
Fc1cc(Cl)ccc1NC(=S)Nc1ccc(Cl)c(Cl)c1 | +
Cc1cc(Sc2nc(N)ncc2[N+](=O)[O-])ncn1 | i
O=C(O)CC1Sc2ccccc2NC1=O (stereo not drawn) | i
Fc1cc(Br)ccc1Oc1ccnc2cc(Cl)ccc12 | i
CCn1cn[nH]c1=S | i
O=c1c2cc([N+](=O)[O-])ccc2oc2ccc([N+](=O)[O-])cc12 | i
CC1CCCC/C1=N\NC(=S)NC1CCCCC1 (stereo not drawn) | i
CCN(CC)c1ccc(N=Nc2c(Br)cc([N+](=O)[O-])cc2Br)cc1 | i
C/C(=N\n1c(-c2ccc(OC(F)F)cc2)csc1=NC(C)C)c1ccc(-n2ccnc2)cc1 | +
O=[N+]([O-])c1ccc(CSc2nnc(C3CC3)n2C2CC2)cc1 | i
SMILES | PL biosyn Enam
O=[N+]([O-])c1cc(NS(=O)(=O)c2ccc3c(c2)OCCCO3)ccc1F | i
O=C1NC2(Oc3ccccc31)C(=O)Nc1ccccc12 (stereo not drawn) | i
O=C(/C=C/c1cccs1)NC1CCCC1 | i
c1ccc(-c2nnc(-n3cnnc3)c3ccccc23)cc1 | i
CN=C1NS(=O)(=O)c2ccccc21 | i
C=CCN=c1scc(-c2ccc(Cl)cc2Cl)n1/N=C/c1ccc2c(c1)OCO2 | i
CN1/C(=C\P(=Nc2ccc([N+](=O)[O-])cc2)(c2ccccc2)c2ccccc2)C(C)(C)c2ccccc21 | i
NC1=NC(c2ccc(N(c3ccccc3)c3ccccc3)cc2)n2c(nc3ccccc32)N1 (stereo not drawn) | i
Cc1nc2ncnn2c(C)c1CC(=O)Nc1nccs1 | i
O=[N+]([O-])c1cc2c(c(CSC3=Nc4ccccc4C4CC=NN34)c1)OCOC2 (stereo not drawn) | i
CC[n+]1ccc(/C=C/c2ccc(N(C)C)cc2)cc1 | +
O=[N+]([O-])c1ccc(N/N=C/c2ccc(-n3nncc3C34CC5CC(CC(C5)C3)C4)cc2)cc1 | +
COc1ccc(/C=N/n2c(-c3ccc(Cl)cc3)csc2=N)cc1 | i
Cc1ccc(-c2cc3[n+]([O-])c4ccccc4n([O-])c-3c([P+](c3ccccc3)(c3ccccc3)c3ccccc3)c2=O)cc1C | i
Fc1c(F)c(F)c(N/N=C/c2ccc3c(c2)OCO3)c(F)c1F | i
